# Experimental data reported in the supplement of paper PMC6555819.
# Assays:
# Experiment in all cases: PBM binding z-score (relative to random genomic background probes); higher = stronger binding; sequences stand for … in GC…GCGATTGACAGCGTAGAATGAAGG
# [1] = test system: FXR:RXRa (NR concentration 270 nM, RXRa partner concentration 90 nM)
# Method in brief: (§1)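 Ligand-free nuclear receptor dimers were bound for 1 h to custom Agilent 4×180K protein-binding microarrays. Detection used antibodies against each partner (one per run). Binding z-scores rest on regression-normalized fluorescence, with random background probes as the reference.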
# [2] = test system: LXRa:RXRa (NR concentration 270 nM, RXRa partner concentration 90 nM)
# Method in brief: as §1
# [3] = test system: LXRa homodimer (NR concentration 270 nM)
# Method in brief: as §1
# [4] = test system: LXRb:RXRa (NR concentration 270 nM, RXRa partner concentration 90 nM)
# Method in brief: as §1
# [5] = test system: LXRb homodimer (NR concentration 270 nM)
# Method in brief: as §1
# [6] = test system: PPARg:RXRa (NR concentration 180 nM, RXRa partner concentration 90 nM)
# Method in brief: as §1
# [7] = test system: PPARg:RXRa 270nM:90nM, anti-RXR (NR concentration 270 nM, RXRa partner concentration 90 nM)
# Method in brief: as §1
# [8] = test system: PPARg:RXRa 30nM:10nM, anti-RXR (NR concentration 30 nM, RXRa partner concentration 10 nM)
# Method in brief: as §1
# [9] = test system: PPARg:RXRa 90nM:30nM, anti-RXR (NR concentration 90 nM, RXRa partner concentration 30 nM)
# Method in brief: as §1
# [10] = test system: PPARg:RXRa DBDmut IVT, anti-RXR (DBD mutation: RXRa K156A/R161A, NR concentration 270 nM, RXRa partner concentration 90 nM)
# Method in brief: as §1
# [11] = test system: PPARg:RXRa IVT, anti-PPARg (NR concentration 270 nM, RXRa partner concentration 90 nM)
# Method in brief: as §1
# [12] = test system: PPARg DBDmut:RXRa IVT, anti-PPARg (DBD mutation: PPARg1 K132A/R137A, NR concentration 270 nM, RXRa partner concentration 90 nM)
# Method in brief: as §1
# [13] = test system: PPARg DBDmut IVT, anti-PPARg (DBD mutation: PPARg1 K132A/R137A, NR concentration 270 nM)
# Method in brief: as §1
# [14] = test system: PPARg homodimer (NR concentration 180 nM)
# Method in brief: as §1
# [15] = test system: PXR:RXRa (NR concentration 270 nM, RXRa partner concentration 90 nM)
# Method in brief: as §1
# [16] = test system: PXR homodimer (NR concentration 270 nM)
# Method in brief: as §1
# [17] = test system: RARa:RXR (NR concentration 270 nM, RXRa partner concentration 90 nM)
# Method in brief: as §1
# [18] = test system: RARa homodimer (NR concentration 270 nM)
# Method in brief: as §1
# [19] = test system: RARb:RXRa (NR concentration 270 nM, RXRa partner concentration 90 nM)
# Method in brief: as §1
# [20] = test system: PPARa:RXRa (NR concentration 270 nM, RXRa partner concentration 90 nM)
# Method in brief: as §1
Sequence,PBM binding z-score [1],PBM binding z-score [2],PBM binding z-score [3],PBM binding z-score [4],PBM binding z-score [5],PBM binding z-score [6],PBM binding z-score [7],PBM binding z-score [8],PBM binding z-score [9],PBM binding z-score [10],PBM binding z-score [11],PBM binding z-score [12],PBM binding z-score [13],PBM binding z-score [14],PBM binding z-score [15],PBM binding z-score [16],PBM binding z-score [17],PBM binding z-score [18],PBM binding z-score [19],PBM binding z-score [20]
CCTGCTAGGTCAATGGTCAGCTAAAGCAGCTCGC,3.01,2.21,-0.22,1.4,-0.359,4.36,5.49,3.2,5.15,4.63,4.19,-1.03,-1.12,0.944,0.92,-0.545,1.82,-0.551,3.73,–
CCAGACAGGTGAAAGGTAACTCACTCTGGTACGC,1.02,0.665,-0.00301,0.938,-0.466,6.03,6.05,4.21,6.66,2.36,3.27,-0.16,0.145,1.28,0.983,0.186,1.84,0.159,1.26,–
GATACGGGGTCAGCTAGAGGCCAGAGTATGGAAA,7.6,5.46,-0.127,5.17,0.715,7.74,7.16,3.25,5.78,3.12,4.66,1.44,0.481,4.42,5.75,0.6,6.84,0.888,5.15,–
TAGCCTAGGTCATTGTGCCAGTATAGTACGCATC,4.04,3.2,1.08,2.51,0.948,2.89,2.79,0.475,2.19,2.37,3.23,-0.0725,0.703,0.97,1.47,0.0622,1.89,-0.0989,3.44,–
GATTACGGGTCAAAGGTTATAGCATGAATAGAAT,7.94,6.17,1.25,6.01,0.564,11.8,9.6,10.5,11.3,5.21,6.61,1.49,3.11,2.97,6.03,0.645,8.43,1.34,4.69,–
CGTCCAAGCTCAGCAGGTCAGTGAAAGCGACGTG,-0.394,-0.404,-0.449,0.048,-1.03,-0.464,-0.756,-1.14,-0.879,-0.243,-0.249,-0.634,-0.872,-0.131,0.0588,-0.688,0.234,-0.706,1.45,–
CCGAGTAGGTTAGGAGGGGGCATTCAGTGCGAAT,2.47,4.27,1.19,5.24,–,1.74,2.65,1.44,2.24,3.01,4.36,–,–,2.59,4.53,6.27,2.88,0.952,2.06,2.86
TCGAGTAGGTAACGGGGGCATTCAGGGATGAAGA,1.53,1.83,0.159,4.16,–,4.6,4.51,2.68,3.8,4.46,5.38,–,–,1.54,2.44,1.58,2.48,0.232,1.74,3.41
CCGAGTAGGTTACGAGGGGGCATTCATTGCGAAT,2,6.78,1.16,6.12,–,2.64,3.26,1.35,2.85,4.44,4.49,–,–,1.17,4.23,0.535,2.77,0.224,1.94,3.42
CGAACTAGGTCAAAGGTCAGTGAAAGGCGACGTA,7.45,6,2.09,5.55,0.335,–,11.3,12.7,14,8.37,9.1,–,4.58,5.51,–,0.306,–,2.87,–,–
TCATATAGGTCAAAGGTGAAAGTCGGTGTGGTAA,7.15,6.06,2.14,5.58,1.91,–,9.8,10.4,11.4,8.06,7.84,1.77,2.53,3.28,5.31,1.13,–,1.6,4.89,–
TCGAGTAGGTTACGGGGGCATTCTGGGATGAAGA,2.21,2.51,0.493,5.03,–,6.17,5.55,3.42,4.95,5.04,5.91,–,–,1.3,2.85,1.48,2.92,-0.159,2.27,4.23
AGAATGAGGTTACCAGAGATCAGGGAAACGCTTG,2.17,6.18,-0.181,3.62,-0.177,2.77,2.74,0.897,1.85,3.82,3.51,1.02,-0.0941,0.651,1.95,-0.0597,2.47,0.341,2.15,–
CCGAGTAGGTTACGAGGGGGCATTCCGTGCGAAT,2.81,7.17,1.62,6.21,–,1.77,2.96,0.628,1.69,4.52,4.42,–,–,1.68,4.37,0.912,2.94,0.747,2,3.36
CTATGTAGGTAAAGGGGGTCATTCAGTTTGAAAG,4.07,4.67,2.77,5.98,–,7.28,7.12,4.91,6.93,6.89,7.06,–,–,3.59,5.82,10.7,6.13,1.83,–,5.92
TTTAGTTGGTCAAAGGTCACACACTCGAAATGCG,6.28,5.76,3.99,5.54,1.9,–,10.6,11.3,11.6,4.19,7,2.09,2.08,5.45,6.21,1.61,7.55,3.28,5.17,–
